PubChem BioAssay (Tox21)
Active and inactive are the calls of the source. A call without a number means that no potency is given here. Calls come from the whole dose curve.

target: Acetylcholinesterase (Homo sapiens) (UniProt P22303); test: Acetylcholinesterase (AChE) small molecule antagonists: enzyme-based qHTS assay (AID 1347397); details: Potency: AChE enzyme activity inhibition; series mostly up to 115 µM; note: nearly all actives have a fitted effect of over 55% in size
From the text: National Center for Advancing Translational Sciences [NCATS]
Division of Preclinical Innovation [DPI]
U.S. Environmental Protection Agency [EPA]
National Institutes of Environmental Health Sciences [NIEHS]
National Toxicology Program [NTP]
U.S. Food and Drug Administration [FDA]
Acetylcholinesterase (AChE) is the primary cholinesterase in the body that hydrolyzes a key neurotransmitter, acetylcholine. Inhibition of AChE activity can lead to neurotoxicity. The known inhibitors include organophosphorous pesticides (OP), chemical warfare agents, drugs, and various phytochemicals.
An enzyme-based assay with the recombinant human AChE and Amplite Colormetric acetylcholinesterase assay kit (AAT Bioquest, Sunnyvale, CA) was used to evaluate the chemicals in the Tox21 10K library that inhibit AChE activity. The assay uses 5, 5-dithiobis-(2-nitrobenzoic acid) (DTNB) to quantify the thiocholine produced from the hydrolysis of acetylthiocholine by AChE.
Tox21 Assay Protocol Summary:
For the enzyme-based AChE assay, recombinant human AChE (50 mU/mL) in 4 uL/well was dispensed into black, clear-bottom 1536-well plates using a Multidrop Combi dispenser (Thermo Scientific, MA). Then, 23 nL of compound or DMSO (vehicle control) was transferred into the assay plates by a Pintool Station (Wako Automation, CA). The plates were incubated for 30 min at room temperature, followed by the addition of 4 uL of colorimetric detection cocktail solution (DTNB, acetylthiocholine) into each well using a Flying Reagent Dispenser (Beckman Coulter, CA) and then 10 min incubation at room temperature.

Chain of Acetylcholinesterase (Homo sapiens) (P22303 whole entry, looked up): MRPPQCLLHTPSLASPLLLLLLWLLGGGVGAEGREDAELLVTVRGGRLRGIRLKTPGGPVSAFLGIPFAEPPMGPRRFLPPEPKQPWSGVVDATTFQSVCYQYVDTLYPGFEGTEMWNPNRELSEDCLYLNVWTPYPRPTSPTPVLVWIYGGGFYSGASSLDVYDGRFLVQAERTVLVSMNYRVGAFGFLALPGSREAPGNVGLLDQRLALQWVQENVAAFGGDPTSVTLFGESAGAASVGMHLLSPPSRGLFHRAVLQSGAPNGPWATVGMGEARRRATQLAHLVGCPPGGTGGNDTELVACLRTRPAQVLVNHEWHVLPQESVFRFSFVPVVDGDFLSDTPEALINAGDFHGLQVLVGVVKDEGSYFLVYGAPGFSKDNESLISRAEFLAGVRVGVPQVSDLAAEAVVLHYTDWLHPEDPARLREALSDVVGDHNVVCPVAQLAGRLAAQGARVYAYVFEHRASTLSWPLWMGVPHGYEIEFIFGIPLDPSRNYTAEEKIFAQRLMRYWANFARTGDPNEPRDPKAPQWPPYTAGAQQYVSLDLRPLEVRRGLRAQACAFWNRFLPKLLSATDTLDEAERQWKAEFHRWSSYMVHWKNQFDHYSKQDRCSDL

Row | Structure (SMILES) | Potency
1 | O=c1[nH]c(=O)[nH]c(=O)[nH]1 | inactive
2 | c1ccc2c(c1)oc1ccccc12 | inactive
3 | Oc1ccccc1Cl | inactive
4 | Nc1ccccc1C(=O)O | inactive
5 | CCNc1nc(NC(C)C)nc(SC)n1 | inactive
6 | CCCCCCCCCCCC#N | inactive
7 | Cc1ccc(N)cc1Cl | inactive
8 | O=C1CCCN1 | inactive
9 | CC(C)(C)C(O)(CCc1ccc(Cl)cc1)Cn1cncn1 (stereo not given) | inactive
10 | O=c1[nH]c2ccccc2c(=O)o1 | inactive
11 | CC(C#N)CCC#N (stereo not given) | inactive
12 | [O-][Cl+2]([O-])O | inactive
13 | Clc1cccc(Cl)c1Cl | inactive
14 | Nc1ccc(Br)cc1 | inactive
15 | CCC12COCN1COC2 | inactive
16 | CC(C)C1(C)N=C(c2nc3ccccc3cc2C(=O)O)NC1=O (stereo not given) | inactive
17 | COC(=O)NC(=S)Nc1ccccc1NC(=S)NC(=O)OC | inactive
18 | O=c1ccc(=O)[nH][nH]1 | inactive
19 | CCNc1nc(NC(C)(C)C)nc(SC)n1 | inactive
20 | O=NN1CCCCCCC1 | inactive

Row | Structure (SMILES) | Potency
21 | CC(C)OC(=O)Nc1cccc(Cl)c1 | inactive
22 | COC(=O)NS(=O)(=O)c1ccc(N)cc1 | inactive
23 | CCOP(=S)(OCC)SCCSCC | inactive
24 | CCCN(CCC)N=O | inactive
25 | C1CN2CCN1CC2 | inactive
26 | Cn1cc(-c2ccccc2)c(=O)c(-c2cccc(C(F)(F)F)c2)c1 | inactive
27 | COC(=O)c1ccccc1N | inactive
28 | CN(C)N=O | inactive
29 | c1ccc(OP(Oc2ccccc2)Oc2ccccc2)cc1 | inactive
30 | BrCCBr | inactive
31 | CC1OC(C)OC(C)O1 (stereo not given) | inactive
32 | CC(C)=C[C@@H]1[C@@H](C(=O)OCc2coc(Cc3ccccc3)c2)C1(C)C | inactive
33 | NCCc1ccc(O)cc1 | inactive
34 | Cc1ccc([N+](=O)[O-])cc1C | inactive
35 | O=[N+]([O-])c1ccc(Oc2ccc(Cl)cc2Cl)cc1 | inactive
36 | CC(C)C#N | inactive
37 | O=NN1CCCC1 | inactive
38 | CC(C)(C)OOC(C)(C)C | inactive
39 | C=CCO | inactive
40 | CCCC1COC(Cn2cncn2)(c2ccc(Cl)cc2Cl)O1 (stereo not given) | inactive
